Screens (PubChem)
Shown are actives, neighbours in structure and some others; about 28% of the full set was active somewhere.
CYP2C19 activ – cytochrome P450 2C19 (human) activation | P33261 | recombinant CYP2C19, luciferin-H EGE luminescence; active compounds read high; 0 = fully inhibited enzyme, 1 = untreated enzyme | activation factor at 5 µM | 96,000 tested, under 10 active;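 active = activation factor of at least 2 at 5 µM in the primary screen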;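 note: 0 = wells with 2.5 mM tranylcypromine and 1 = vehicle-only wells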
CYP2C9 act – CYP2C9 (human) activation | P11712 | recombinant CYP2C9, luciferin-H conversion, luminescence; active compounds read high; factor 1 = untreated enzyme, 0 = blocked | activation factor at 5 µM | actives 1.4% (n = 96,000) | AID 1024;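 active = activation factor of 2 or more for CYP2C9 at a 5 µM dose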;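 note: 0 = sulfaphenazole-blocked wells and 1 = vehicle-only wells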
Target sequence (P11712 whole entry, looked up): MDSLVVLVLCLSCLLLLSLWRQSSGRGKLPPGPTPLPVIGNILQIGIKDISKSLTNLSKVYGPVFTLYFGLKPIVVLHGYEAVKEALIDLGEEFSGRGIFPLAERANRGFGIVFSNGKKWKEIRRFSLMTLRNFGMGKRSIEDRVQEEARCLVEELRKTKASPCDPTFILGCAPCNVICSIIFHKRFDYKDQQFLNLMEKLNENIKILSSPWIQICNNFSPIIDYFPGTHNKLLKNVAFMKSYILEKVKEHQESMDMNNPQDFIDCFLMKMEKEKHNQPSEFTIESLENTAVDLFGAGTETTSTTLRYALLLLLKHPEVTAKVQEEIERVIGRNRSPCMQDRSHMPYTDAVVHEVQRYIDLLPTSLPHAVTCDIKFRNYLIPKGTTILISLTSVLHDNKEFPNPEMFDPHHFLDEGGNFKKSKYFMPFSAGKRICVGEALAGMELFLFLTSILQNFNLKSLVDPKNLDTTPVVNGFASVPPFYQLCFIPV
CYP2C9 inh – human CYP2C9 inhibition. AID 777. inhibition, % at 5 µM. actives 20% (n = 96,000). P11712. CYP2C9 Supersomes, luciferin-H conversion, luminescence;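 active = blocking of liver enzyme CYP2C9 beyond about 50% at 5 µM, limit read from the data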
Pyk2 oligo antag – antagonists of human Pyk2 oligomerization. z-score (the deposit names both 25 µM and 10 µM). Q14289. AID 1347419. Q293 cells, Pyk2 FERM NanoBiT luminescence; active compounds read low. actives 0.83% (n = 99,000);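 active = Z-score of -3 or lower, scaled per plate to the spread of control and sample wells; inactive = z-score above -3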;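 note: negative z-score means lost luminescence so less FERM oligomerization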
CYP2C19 inhib – human CYP2C19 inhibition. actives 21% (n = 96,000). P33261. AID 778. inhibition, % at 5 µM. CYP2C19 Supersomes, luciferin-H EGE luminescence, 30 min;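 active = CYP2C19 inhibition above a set limit at 5 µM in the primary screen, cut at about 50% in these data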;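 note: plate controls were negative control wells for no effect and 2.5 mM tranylcypromine positive control for full effect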
* marks the source's active call; other numbers are inactive results; nt = no result shown.

SMILES	CYP2C19 activ	CYP2C9 act	CYP2C9 inh	Pyk2 oligo antag	CYP2C19 inhib
COc1ccc(OC)c(-c2cc(C(=O)N3CCc4ccccc4C3)no2)c1	0.5	1.7	-73	-0.1	47
COc1ccc(C2C(C(=O)NCc3cccnc3)c3cc(OC)c(OC)cc3C(=O)N2C)cc1 (stereo not drawn)	0.8	0.7	29	0.96	17
COc1ccc(OC)c(NC(=O)C2CCCN(S(=O)(=O)c3cccc4nonc34)C2)c1 (stereo not drawn)	0.8	0.9	5	-0.1	20
CCCn1c(SCC(=O)NC2CCCC(C)C2C)n[nH]c1=O (stereo not drawn)	1.1	1	0	0.08	-6
COc1ccc(C(=O)c2cc3ccc(O)cc3oc2=O)cc1	0.4	0.7	35	-1.1	63*
COCCn1c(COC)nc2ccccc21	0.9	0.9	12	1.8	5
Cc1cc(C(=O)N2CCN(C(c3ccccc3)c3ccccc3)CC2)on1	0.3	0.2	77*	nt	69*
O=C(COC(=O)C1(c2ccccc2F)CCCC1)NC1CCS(=O)(=O)C1 (stereo not drawn)	0.9	1	5	-0.66	12
O=C(CN1CCCC1)Nc1ccc(-c2nc3cc(NC(=O)CN4CCCC4)ccc3o2)cc1	0.9	1	0	-0.51	14
CC(C)CC(NC=C1C(=O)OC(C)(C)OC1=O)C(=O)O (stereo not drawn)	nt	nt	nt	0.29	nt
CC1(C)Cc2ccccc2-c2nc(NCCCO)n(-c3ccccc3)c(=O)c21	0.8	1	5	-0.42	18
COc1cccc(-c2cc(C(=O)Nn3cnnc3)c3ccccc3n2)c1	0.2	0	97*	0.72	77*
Cc1cc(NC(=O)C2CC(c3ccc(F)cc3)=NO2)n(-c2ccccc2)n1 (stereo not drawn)	0.3	0.7	29	nt	68*
O=C(CN1CCN(Cc2ccccc2F)C1=O)NCc1cccnc1	1	0.7	26	nt	-1
CC(=O)NC1=NN(C(C)=O)C2(CCCCC2)S1	nt	nt	nt	0.32	nt
Cc1cccc(C(=O)N/N=C/c2ccc(OCC(=O)N3CCCCC3)cc2)c1	0.9	0.8	24	-0.79	9
O=C(CSc1nnc(-c2cc3ccccc3cc2O)n1Cc1ccco1)c1ccc(F)cc1	0.1	0	100*	-0.76	94*
COc1ccc(CC(=O)c2ccc(OC)c(OC)c2C)cc1OC	nt	nt	nt	1.9	nt
CC1(C)C=Cc2c(c3ccccc3[nH]c2=O)O1	0.8	0.7	34	0.24	18
Cc1cccc(N=C2NC(=O)/C(=C3/C(=O)N(C)c4ccccc43)S2)c1C	0.5	0.1	93*	-2.8	50*
CN(C)c1nc(OCCNC(=O)Nc2ccccc2)nc(N(C)C)n1	0.3	0.5	47	-0.59	73*
CN1CCN(C(=O)c2ccccc2-c2ccccc2C(=O)O)CC1	1.2	1.2	-21	0.34	-16
COc1ccc(-c2nc(Cn3c(SCc4ccc(F)cc4)nc4ccncc43)c(C)o2)cc1OC	0.1	0.1	90*	nt	89*
CCc1ccc(C(=O)CSc2n[nH]c(-c3ccncc3)n2)cc1	0.1	0	97*	0.24	87*
N#Cc1cnn(Cc2ccc(Cl)cc2)c1N	0.5	0.9	6	-0.31	55*
SMILES	CYP2C19 activ	CYP2C9 act	CYP2C9 inh	Pyk2 oligo antag	CYP2C19 inhib
Cn1c(N)c(C(=O)COC(=O)CCc2c[nH]c3ccccc23)c(=O)n(C)c1=O	0.4	1.7	-70	0.45	60*
COc1ccc(CSc2nnnn2C)cc1[N+](=O)[O-]	0.7	1	0	0.11	30
COc1ccc(C(=O)NC(=S)NCc2ccco2)cc1OC	0.5	0.3	70*	-0.34	54*
Cc1ccc(-c2n[nH]c(=O)c3ccccc23)cc1N	0.3	0.8	23	0.57	68*
COc1cccc(NC(=O)CN(c2ccc(C)cc2)S(=O)(=O)c2c(C)nn(C)c2C)c1	0.3	0.2	76*	-1.2	69*
COc1ccc(N(CC(=O)NC(C)(C)C)S(=O)(=O)c2ccccc2)cc1OC	0.9	0.9	10	0.06	7
Cc1ccc(-c2nnn(CC(=O)N(Cc3ccccc3F)C(C(=O)NC3CCCC3)c3ccncc3)n2)o1 (stereo not drawn)	nt	nt	nt	0.58	nt
COC(=O)c1ccc(CSc2nc(-c3ccco3)cc(C(F)(F)F)n2)o1	0.7	0.3	75*	0.28	34
CCOC(=O)c1cnc2c(C#N)c(C)nn2c1-c1ccccc1	0.1	0.9	11	nt	95*
O=C(Nn1c(=S)[nH]c2ccccc2c1=O)c1ccncc1	0.1	0.8	18	-0.57	85*
Fc1ccccc1CSc1nncn1NC/C=C/c1ccccc1	0.5	0.8	18	-0.35	53*
